Rows were chosen to be rich in hits. Some 1.8% of all compounds tested hit in one or more screens of this group.
HTT cytoprotect – protects HTT-Q103 PC12 cells, measured by ATP; PC12 HTT-Q103 induced, cytoprotection, ATP luminescence, 40 h; Potency, µM (series often up to 56.4 µM), for inactives: cytoprotection (ATP increase), usual class: activators; actives 0.14% (n = 230,000); AID 1471; note: % of control where 0% means no effect; nearly all actives have a fitted effect of over 45% in size
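Huntington model: PC12 line, ecdysone-inducible HTTQ103 exon1–GFP, tebufenozide 100 nM. Test articles in a dose series. Endpoint luminescence from cellular ATP.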
HttQ103 aggreg – mutant huntingtin aggregation inhibition; PC12 HttQ103-GFP aggregates, Acumen cytometry, 40 h; Potency, µM (doses to about 46.1 µM), inactives show top-dose activity change, negative = inhibition, usual class: inhibitors; actives 1.1% (n = 220,000); note: % is set by controls: 0 for no effect and ±100 for the full control effect; nearly all actives have a fitted effect of over 60% in size
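Quantitative HTS on tebufenozide-induced (100 nM) PC12 cells stably expressing polyQ103 Huntingtin exon 1–GFP. Reduction of bright GFP aggregates, detected by laser scanning cytometry after lysis, identified actives across the titration.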
KDM4E inh – inhibitors of human JMJD2E histone demethylase. B2RXH2. JMJD2E catalytic domain, FDH-coupled NADH fluorescence (FDH is formaldehyde dehydrogenase). Potency, µM (series often up to 57.1 µM), inactives show at the top dose activity change, negative = inhibition, actives largely listed as inhibitors. actives 1.6% (n = 230,000). AID 2147; active = well fitted inhibition curve with a large enough effect, not every such curve was filed as active; inconclusive = small, poorly fitted or top-dose-only effect, or another doubt; inactive = no such curve, though single readings can be large or run the other way;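 note: 0% = wells with enzyme and -100% = buffer wells without enzyme; nearly all actives have a fitted effect of over 50% in size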
L3MBTL1 block – L3MBTL1 (human) inhibition; AlphaScreen L3MBTL1–H3K9me1 peptide binding; Potency, µM (series often up to 57.1 µM), without a hit: at the top dose activity, negative = inhibition, hits mostly inhibitors; actives 0.66% (n = 230,000); note: % is set by controls: 0 for no effect and ±100 for the full control effect; nearly all actives have a fitted effect of over 60% in size
Target sequence (Q9Y468 whole entry, looked up): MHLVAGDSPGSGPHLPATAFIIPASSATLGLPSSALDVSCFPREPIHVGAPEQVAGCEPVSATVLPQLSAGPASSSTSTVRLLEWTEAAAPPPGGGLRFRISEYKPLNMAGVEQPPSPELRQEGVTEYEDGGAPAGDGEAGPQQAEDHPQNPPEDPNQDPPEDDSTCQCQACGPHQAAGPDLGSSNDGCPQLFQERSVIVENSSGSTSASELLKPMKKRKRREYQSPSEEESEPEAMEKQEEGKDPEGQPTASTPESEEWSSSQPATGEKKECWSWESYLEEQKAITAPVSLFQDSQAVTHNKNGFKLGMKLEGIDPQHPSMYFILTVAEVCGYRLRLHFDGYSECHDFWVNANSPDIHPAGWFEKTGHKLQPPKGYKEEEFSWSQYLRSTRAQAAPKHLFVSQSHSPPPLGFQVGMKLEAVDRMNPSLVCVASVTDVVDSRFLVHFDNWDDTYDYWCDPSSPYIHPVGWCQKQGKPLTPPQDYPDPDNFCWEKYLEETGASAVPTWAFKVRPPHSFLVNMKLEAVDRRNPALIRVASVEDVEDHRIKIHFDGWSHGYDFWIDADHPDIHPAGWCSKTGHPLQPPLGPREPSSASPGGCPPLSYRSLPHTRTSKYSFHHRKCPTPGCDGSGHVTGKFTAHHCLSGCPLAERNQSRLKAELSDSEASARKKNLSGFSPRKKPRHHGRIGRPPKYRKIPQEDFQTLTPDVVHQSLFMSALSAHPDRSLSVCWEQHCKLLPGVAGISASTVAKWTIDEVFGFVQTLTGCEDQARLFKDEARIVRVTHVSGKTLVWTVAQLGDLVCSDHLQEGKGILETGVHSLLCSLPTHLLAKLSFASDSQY
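Displacement of a biotinylated histone H3(1-15) peptide monomethylated at Lys9 (75 nM) from L3MBTL1 (50 nM) was measured by AlphaScreen after a 30 min room-temperature compound incubation; cefsulodin titration served as intraplate control.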
The depositor's hits bear a star; u = inconclusive; x = no result shown; [ ] = another dose, or the depositor's remark. Unless noted, calls come from the whole dose curve; as a rule, active = well fitted curve in the direction sought with a large enough effect; inconclusive = small, poorly fitted or top-dose-only effect, or another doubt; inactive = no such curve, though single readings can be large; an effect the other way counts as inactive or inconclusive. Potency is the fitted concentration of half-maximal effect.

SMILES	HTT cytoprotect	HttQ103 aggreg	KDM4E inh	L3MBTL1 block
CCCCC/C=C\C/C=C\C/C=C\C/C=C\CCCCCC(N)=O	-6.2%	x	u	x
O=C(NNC(=S)Nc1cccc(Cl)c1)c1ccccc1OC(F)F	x	11.2µM*	-8.6%	9.7%
CCCCOC(OCCCC)[C@H](O)CSc1ccc2ccccc2c1	-1.5%[10 µM]	x	x	x
c1cc2c3c(cccc3c1)NC1(CCCCC1)N2	3.3%	-10.2%	3.16µM*	x
CCOC(=O)c1c(-c2ccc(F)cc2)csc1NC(=O)CCN1CCOCC1	4.6%[10 µM]	u	25.1µM*	-10.0%
O=C(N/N=C/c1sc2ccccc2c1O)c1cccc2ccccc12	-87.0%[10 µM]	1.41µM*	25.1µM*	-12.9%
COc1cc(OC)cc(C(=O)Oc2ccc(/C=N/Nc3nc4ccccc4s3)cc2OC)c1	-10.5%[10 µM]	u	35.5µM*	-5.8%
CCOC(=O)c1c(-c2ccc(-c3ccccc3)cc2)csc1NC(=O)CCN1CCOCC1	-9.3%[10 µM]	-16.3%	-29.6%	-1.1%
Cc1cc(-c2c(C)[nH]n(-c3ccc(Cl)cc3)c2=O)n[nH]1	-82.0%	11.2µM*	u	-28.0%
Brc1ccc(N/N=C(/N=Nc2nn[nH]n2)c2ccccc2)cc1	-130.9%	7.08µM*	25.1µM*	u
COC(=O)C/C=C\[C@@H](C)[C@@H](/C=N\OCC[C@H]1C=C[C@H](OC(C)=O)[C@@H](COC(C)=O)O1)NS(=O)(=O)c1ccc(C)cc1	-5.4%[10 µM]	x	x	x
Cn1c(=O)c(-c2ccc(F)cc2)nc2cnc(Nc3ccccc3)nc21	-64.7%	x	x	x
O=C1CCC=C1C(O)c1ccc2c(c1)OCO2 (stereo not drawn)	8.2%	x	-0.5%	x
COc1ccc(C(NC(C)=O)c2ccc3cccnc3c2O)c(OC)c1 (stereo not drawn)	-107.2%	3.98µM*	22.4µM*	u
COC(=O)N/N=C/c1cc(Br)ccc1O	u	-22.3%	u	-8.3%
Cc1ccccc1NC(=S)NCc1ccccc1	5.62µM*	u	u	1.4%
CN1CCc2cc(Cl)c(O)cc2[C@H](c2ccccc2)C1	11.0%[1.9 µM]	x	x	x
CCCCCOc1ccc(/C=c2\sc3nc(=O)c(-c4ccccc4)nn3c2=O)cc1OC	2.3%[10 µM]	-2.0%	-2.1%	-0.6%
COCC1=C2c3ccccc3[C@@H]3CNC(=O)C3(C(=O)OC)C[C@@H]2n2c(=O)n(-c3ccccc3)c(=O)n2C1 (stereo partly drawn)	-5.1%	x	1.1%	x
O=S(=O)(NCc1ccccc1)c1ccc(Cl)cc1	-38.0%	4.7%[1.84 µM]	5.0%	x
Nc1c(C(=O)NCC2CCCO2)sc2nc3c(c(-c4ccco4)c12)CC/C3=C\c1ccco1 (stereo not drawn)	-15.9%[10 µM]	1.8%	7.08µM*	3.16µM*
COc1ccc([C@@H](C)C(=O)c2ccc(O)cc2O)cc1	19.2%	x	-2.7%	x
CCN(C)c1ccc(/C=N\n2nnnc2N)cc1	-62.4%	11.8%	u	-2.3%[11.4 µM]
CNc1ccccc1C(=O)OC	-2.4%[10 µM]	-6.5%[9.22 µM]	22.4µM*	x
Cc1cc(C)nc(SCC(=O)N/N=C/c2cc(C)n(-c3ccccc3C)c2C)n1	x	u	2.1%	-13.1%
SMILES	HTT cytoprotect	HttQ103 aggreg	KDM4E inh	L3MBTL1 block
CCOC(=O)N/N=C1/C[C@@H](O)[C@@H](O)[C@@H]2[C@@H]3C(=O)N(C[C@@H]4CCCO4)C(=O)[C@H]3CC[C@H]12	-4.9%[10 µM]	x	x	x
COc1cc(O)ccc1C(C)=O	x	x	-9.5%	x
CC(C)(C)N1C(=O)[C@@H]2[C@H]3C(=CC[C@H]2C1=O)C(=O)[C@H]1O[C@H]1[C@H]3O	5.62µM*	x	x	x
Cc1ccccc1Cn1ccc(=NCc2ccccc2)cc1	x	17.8µM*	0.0%	-6.3%
CC1O[C@@H](O[C@H]2C(Oc3cc(O)c4c(=O)cc(-c5ccc(O)cc5)oc4c3)OC(CO)C(O)C2O)C(O)C(O)C1O (stereo partly drawn)	x	x	-3.1%	x
S=C(Nc1ccccn1)c1ccccn1	-23.7%	15.4%	12.6µM*	x
CC1=Nc2cccc3cccc(c23)N1	-29.4%	17.5%	-15.5%	-15.1%
COC(=O)c1c(N)n(-c2ccc(N3CCOCC3)cc2)c2nc3ccccc3nc12	-20.2%[10 µM]	11.2%	17.8µM*	-9.8%
C#CCCCCCCCCCCCc1ccco1	x	x	-5.2%	x
CCSc1nnc(NC(=O)C(CC)(C(F)(F)F)C(F)(F)F)s1	-27.5%	-12.6%[9.22 µM]	-6.4%	x
O=C(O)CN(CC(=O)O)Cc1cc2c(-c3ccccc3C(=O)O)c3cc(CN(CC(=O)O)CC(=O)O)c(=O)cc-3oc2cc1O	x	0.178µM*	3.98µM*	x
Cc1ccc2cc3cc(C(=O)N(CC(=O)NC4CCCC4)c4cccc(C)c4C)sc3nc2c1	3.16µM*	-2.6%	5.3%	-5.4%
Cc1cc(C)nc(NS(=O)(=O)c2ccc(N/C=C/C(=O)c3ccc(Cl)cc3)cc2)n1	u	2.9%	22.4µM*	4.8%
Cc1ccc2nc(-c3cccnc3)cc(C(=O)N3CCN(c4ccc([N+](=O)[O-])cc4)CC3)c2c1	-8.9%[10 µM]	-6.0%	-4.1%	-8.6%
COC1=C(Nc2ccccc2)C(=O)c2ccccc2C1=O	-26.8%[10 µM]	6.1%	3.9%	31.6µM*
CC/C=C\C/C=C\C/C=C\C/C=C\C=C\C(O)CCCC(=O)O (stereo not drawn)	1.6%	x	-1.5%	x
COC(=O)N/N=C/c1cc(C)n(-c2ccc(F)cc2)c1C	-27.2%	0.2%	u	x
Cc1ccc(-c2cc(C(=O)NCCCn3ccnc3)c3cc(Br)ccc3n2)o1	-2.3%	4.4%	u	-21.0%
CC1(C)CCCN(C(=O)c2ccc3c(c2NCCO)C(=O)c2ccccc2C3=O)C1	x	u	6.3%	35.5µM*
O=c1oc2cc(O)c(Cl)cc2c2ccccc12	36.4%[10 µM]	-17.7%	-8.3%	-6.6%
COc1ccc(/C=N/NC(=O)CN(c2ccc(OC)cc2)S(=O)(=O)c2ccccc2)cc1	-28.7%	-2.5%	-9.7%	x
Cc1ccccc1C(=O)N/N=C/c1ccc([N+](=O)[O-])s1	-58.4%	25.1µM*	-5.5%	x
CC(=O)N1CC2(CC2)CC1c1ccccc1 (stereo not drawn)	-7.6%	x	8.9%	x
COCCn1c(N2CCN(c3ccccc3)CC2)nc2c1c(=O)n(C)c(=O)n2C	2µM*	19.1%[9.22 µM]	-2.3%	3.1%
O=C(Nc1ccc(Cl)cc1)N1CCC(c2nc(-c3ccccc3Cl)no2)CC1	-24.6%	11.2µM*	-6.2%	x
CCOc1ccc(Br)cc1/C(C)=N\NC1=NCCN1	-7.9%	12.6µM*	-1.0%	x
O=C1c2cccc3c(Nc4ccccc4Cl)c([N+](=O)[O-])cc(c23)C(=O)N1CCO	-73.6%	10µM*	-1.6%	u
COC(=O)c1cccc(C23CC4(C2)[C@H](CN(Cc2ccc(C(F)(F)F)cc2)[C@@H]4c2ccccc2)C3c2ccccc2)c1 (stereo partly drawn)	-21.7%	-7.8%[9.22 µM]	-12.5%	x
O=C(N/N=C/c1ccccc1O)c1cccc(C(F)(F)F)c1	x	2.51µM*	u	-9.6%
FC(F)(F)c1cc(NC(=S)Nc2ccc3cc4ccccc4cc3c2)cc(C(F)(F)F)c1	-2.5%	x	u	x

Assay outcomes: PubChem, National Center for Advancing Translational Sciences (NCATS)
